The full ranking holds about 33,000 sequences; the median of “e-score” is about -0.037, and the highest 2% start at about 0.34. The sample holds the highest values, similar sequences and a random draw of the others, so the mix is not that of the screen.

This assay deals with T1, GST-Rok (full length) (Bacillus subtilis subsp. subtilis str. …, UniProt O34857 1-191).
T1 sequence: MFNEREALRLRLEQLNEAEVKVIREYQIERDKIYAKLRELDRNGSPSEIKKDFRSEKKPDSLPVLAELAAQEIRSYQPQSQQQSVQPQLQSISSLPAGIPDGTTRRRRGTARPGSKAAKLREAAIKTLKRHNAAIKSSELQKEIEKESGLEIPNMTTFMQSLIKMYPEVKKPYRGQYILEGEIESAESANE
Briefly: protein binding microarray; Rok is a gene silencer of Bacillus subtilis; high values mean tight binding. The settings on record: protein: recombinant; tags: GST (pTH5325, pDEST15-Magic modified); dsDNA, one strand shown. In a few lines:
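Each has a 25-mer constant primer and a 35-mer variable part from a de Bruijn sequence of order 10, covering every non-palindromic 8-mer at least 32 times (palindromic 16). Preference for each 8-mer is given as a rank-based, unitless enrichment score (E-score). Its range runs from 0.5 (most favored) to −0.5 (most disfavored).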
For GCAGGGAA, the binding signal is -0.158 E-score. Under GGCAGTAC stands -0.0236 E-score. As to AAAACTGT, the binding signal was determined as -0.0241 E-score.

AAATGATA: the binding signal was 0.37 E-score. As for ATGCTATA, the binding signal was 0.339 E-score. Under GAGCGAGA stands -0.17 E-score; under ATAGTTTG, 0.364 E-score.

With CCAAACTC, the binding signal came to -0.0373 E-score.

Turning to CTACTAAC, the binding signal is 0.324 E-score. As to GAATTCTC, the binding signal came to -0.0203 E-score. For TACAACTA the value was 0.368 E-score.

With CATATGAA, the binding signal was 0.0706 E-score.

Take CCAGTAGA: the binding signal came out at 0.166 E-score. TAGCAGGA: the binding signal stood at -0.0921 E-score.

For the sequence TCCACAAA, the binding signal was 0.0863 E-score. Under CAAACTTA stands 0.162 E-score. For the sequence GTTATGAA, the binding signal is 0.155 E-score.

As for ACATGCTA, the binding signal came out at 0.365 E-score. For the sequence AAGTCAAT, the binding signal was found to be 0.226 E-score. For the sequence GCAAAAAC, the binding signal worked out at 0.0325 E-score. For GTATAGTA the value was 0.316 E-score; for TTCTACAA, 0.392 E-score; for CACCATCG, -0.0961 E-score. For CGATACTA the value was 0.328 E-score; for CGTAGAAA, 0.359 E-score. On to CATTAATA, for which the binding signal worked out at 0.171 E-score.

With GAACTAGA, the binding signal came to 0.36 E-score. Take CTAGTAAC: the binding signal worked out at 0.303 E-score.

AATACTTC: the binding signal came out at 0.235 E-score. Take CGAGTAAC: the binding signal was found to be 0.156 E-score.

Regarding AGTGCGTC, the binding signal was 0.0828 E-score. As for GAGAACTA, the binding signal is 0.326 E-score. For CACTTATC the value was 0.23 E-score; for TAAACCTA, 0.181 E-score; for ATTACTCG, 0.225 E-score. For CATATGTA the value was 0.338 E-score; for CGTATCGA, 0.0045 E-score; for AGACTAGA, 0.173 E-score. For TACAAGTA the value was 0.288 E-score; for AAATATTT, 0.337 E-score; for AAAGTACG, 0.22 E-score. ACAACTAC: the binding signal was determined as 0.311 E-score. In the case of GACGTATA, the binding signal was 0.212 E-score. For CCGGCGAA the value was -0.00971 E-score; for CACCTAAA, 0.131 E-score. In the case of GCAAACAA, the binding signal is -0.152 E-score. Under AACAACAC stands -0.114 E-score; under ACCGTCGA, 0.0177 E-score. In the case of ACTACAAG, the binding signal worked out at 0.22 E-score. For AGGTGAGC the value was -0.0616 E-score. As to CGTTCTGA, the binding signal was -0.0208 E-score. For AACTATCG the value was 0.316 E-score; for ACGTAGAT, 0.222 E-score; for CATTAGTA, 0.227 E-score.

As for CTCTATTA, the binding signal was determined as 0.0982 E-score. Consider AAGTCTGG, for which the binding signal is -0.0136 E-score. For AACTAGAG the value was 0.107 E-score; for TGATTCAA, -0.164 E-score. For ATATTCTA the value was 0.424 E-score. Take GTAAATAA: the binding signal amounted to 0.234 E-score. For ACTAGACA the value was 0.054 E-score; for AGAAAGAT, 0.0756 E-score; for GTAACTAA, 0.304 E-score. Turning to CGGCAACA, the binding signal was determined as -0.0449 E-score. As for CTACTGTA, the binding signal was found to be 0.343 E-score.

On to AACCGTAG, for which the binding signal was 0.0498 E-score. Under ATTATTAA stands 0.0696 E-score; under CGATAGAA, 0.344 E-score; under ATAGTAAA, 0.397 E-score. Take ACGTCACA: the binding signal was -0.0872 E-score. Take CTAGATAC: the binding signal is 0.22 E-score. Take AATTACCG: the binding signal came to 0.32 E-score. Under ACCTTCTG stands -0.0843 E-score; under GAAGGTTA, -0.0133 E-score; under CACTACTG, -0.0214 E-score. With CATTAGGC, the binding signal worked out at -0.146 E-score.

AATCGGAA: the binding signal came out at 0.0335 E-score. Regarding AGCTACCC, the binding signal was -0.139 E-score. Consider ACCTCCAA, for which the binding signal was -0.0283 E-score. Under TAAGCCTA stands -0.0764 E-score; under CCTCACAG, -0.0675 E-score; under CGTATGGA, 0.128 E-score.

Take CCGTTTTA: the binding signal turned out to be 0.0815 E-score. For the sequence GAGTACTA, the binding signal turned out to be 0.13 E-score. For GTATTTGA the value was 0.0869 E-score; for ACACTAAA, 0.174 E-score; for CTCTATTC, 0.00987 E-score. For GATATAGC the value was 0.0453 E-score. Under GATTTCTA stands 0.3 E-score; under AATTATAG, 0.381 E-score; under CCTTACCG, 0.0725 E-score. Regarding CCGTAGAA, the binding signal amounted to 0.32 E-score. Under GTAGTAAA stands 0.348 E-score; under CATTATAG, 0.255 E-score.

GACTAATA: the binding signal came to 0.225 E-score.

Regarding CCTGCGAA, the binding signal was found to be -0.196 E-score. For the sequence ACAGAACC, the binding signal was -0.171 E-score. Under AAACTCTT stands 0.188 E-score; under ACAATCGG, 0.00195 E-score. Under CCAAACTA stands 0.364 E-score; under ATAAACTA, 0.361 E-score. For the sequence CTTATATC, the binding signal was 0.141 E-score. Under AATGGTAG stands 0.398 E-score; under GCGATAAA, 0.182 E-score. For AATAATGC the value was 0.352 E-score; for CTACTATC, 0.323 E-score; for CAATTATA, 0.363 E-score. Take ATAGTTCC: the binding signal turned out to be 0.135 E-score. GCTACCAC: the binding signal is 0.188 E-score.

(Values after publication PMC6212790, “How bacterial xenogeneic silencer rok distinguishes foreign from self DNA in its resident genome”.)
